FMDV antiviral: blocks foot and mouth disease virus; Potency, µM (top dose mostly 57.9 µM), for inactives: at the top dose activity change, negative = inhibition, usual class: inhibitors; FMDV antiviral cell-based qHTS; hit rate 1.2% among 410,000; calls by dose curve; tested in HEK293T cells; also: read-out not given here; nearly all actives have a fitted effect of over 45% in size
RE007 growth inh: less growth of the S. pombe RE007 Vpr strain | S. pombe RE007 Vpr strain, BacTiter-Glo ATP luminescence, 24 h | Potency, µM (titrated, usually from 92.2 µM), without a hit: at the top dose activity change, negative = less growth, actives largely listed as inhibitors | hit rate 0.21% among 360,000; active = well fitted falling curve with a large enough effect; inconclusive = small, poorly fitted or top-dose-only effect; inactive = no such curve, though single readings can be large or run the other way; also: nearly all actives have a fitted effect of over 50% in size
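Fission yeast strain RE007, carrying one chromosomally integrated HIV-1 vpr copy, was seeded at OD 0.01 in PMG+AL medium with 23 nL pinned compound. After 24 h at 30 °C and 99% humidity, viability was read by BacTiter-Glo luminescence.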
Lassa entry inh: Lassa virus entry inhibition. Lassa virus pseudotype entry inhibition, cell reporter. Potency, µM (titrated, usually from 37.9 µM), for inactives: at the top dose activity change, negative = inhibition, actives largely listed as inhibitors. hit rate 1.2% among 300,000. AID 540256; calls by dose curve; tested in HEK293 cells; also: nearly all actives have a fitted effect of over 50% in size
HCV inh: blocks hepatitis C virus. hit rate 3.4% among 340,000. Huh7.5.1 HCVcc-Cre infection, luciferase reporter, 44 h. Potency, µM (series often up to 41.8 µM), for the others: at the highest dose activity change, negative = inhibition, hits mostly inhibitors
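Infectious HCVcc-Cre (~0.5 moi) was added to cells just after compound, with cells seeded 4 h earlier at 1,000 per well. Luciferase activity after 44 h culture reported infection; substrate was incubated 15 min at room temperature before reading.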
Marburg entry inh: Marburg virus entry inhibition. AID 540276. Marburg virus pseudotyped entry inhibition, cell reporter. Potency, µM (top dose mostly 37.8 µM), for the others: at the top dose activity change, negative = inhibition, usual class: inhibitors. hit rate 1.8% among 300,000; calls by dose curve; tested in HEK293 cells
Sm TGR inh: blocks Schistosoma mansoni thioredoxin glutathione reductase. Q962Y6. purified TGR, DTNB reduction, TNB absorbance 405 nm. Potency, µM (highest dose often 114 µM), for inactives: at the top dose activity change, negative = inhibition, hits mostly inhibitors. hit rate 3% among 360,000. AID 485364; also: nearly all actives have a fitted effect of over 60% in size
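First, TGR (20 nM dispensed) and NADPH were mixed with compound. Second, a 15 min room-temperature incubation followed. Third, further NADPH and then DTNB were added to start the reaction. Finally, TNB absorbance was monitored kinetically.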
* marks the source's active call; other numbers are inactive results; u = inconclusive; x = no result given; [ ] = remark or other dose. An excerpt weighted towards active compounds, which were near 7.2% of everything screened. Unless noted, calls follow the shape of the dose curve; as a rule, active = well fitted curve in the direction sought with a large enough effect; inconclusive = small, poorly fitted or top-dose-only effect, or another doubt; inactive = no such curve, though single readings can be large; an effect the other way counts as inactive or inconclusive. % is scaled to controls: 0 for no effect and ±100 for the full control effect; potency is read from the fitted curve at half-maximal effect.

SMILES	FMDV antiviral	RE007 growth inh	Lassa entry inh	HCV inh	Marburg entry inh	Sm TGR inh
O=C(c1cc(C(F)(F)F)cc(C(F)(F)F)c1)N1CCC2(CCN(Cc3ccncc3)CC2)CC1	-3.8%	x	x	x	x	x
O=C1NC(=O)c2c1c(-c1ccccc1)cc1[nH]c3ccc(O)cc3c21	-34.9%	x	x	x	x	x
Cc1nn(C)c(Oc2ccc(Cl)cc2)c1C(=O)Nc1ccc(F)cc1F	0.0%	-10.8%	1.3%	10µM*	-20.5%	-21.5%
COc1ccc(/C=N/NC(=S)Nc2cccc(C(=O)O)c2)cc1OC	15.8µM*	5.9%	u	12.1%	u	-17.8%
Fc1cccc(CN(C2=NCCN2)c2c(Cl)cccc2Cl)c1	-13.7%	-25.4%[18.4 µM]	x	u	x	-2.2%
CCc1ccc(Nc2n[n+](-c3ccccc3)c(-c3cccc(C)c3)s2)cc1	-2.6%	-3.0%	x	31.6µM*	x	-32.9%
Cc1ccc(NC(=O)CCN2C(=O)c3ccccc3Sc3ncccc32)cc1	-1.6%	-14.0%	u	-2.2%	2.6%[46.1 µM]	12.6µM*
O=C(Cn1nnc(-c2ccccc2)n1)N/N=C/c1ccco1	-3.2%	-3.9%	3.3%[46.1 µM]	12.6µM*	u	-5.1%
Nc1c(C(=O)N2CCOCC2)sc2nc3c(cc12)CCC3	21.0%	13.6%	x	2.6%	x	4.3%[57.1 µM]
CO[C@H]1[C@H](NC(=O)c2ccco2)c2ccccc2C12CCN(Cc1cnn(-c3ccccc3)c1)CC2	16.8%	x	x	x	x	x
CC(=O)c1sc(Nc2ccccc2)nc1C	29.3%	u	x	x	x	x
Cc1cccc(C(=O)Nc2ccccc2SCC2CSc3nc4ccccc4c(=O)n32)c1 (configuration not stated)	-24.2%	10.7%	6.31µM*	-12.6%	0.891µM*	-0.1%
O=C1C=C(Nc2ccccc2)c2ccccc2C1=O	u	u	7.08µM*	8.91µM*	u	-13.9%
COc1cc(C(C2C(=O)CC(C)(C)CC2=O)C2C(=O)CC(C)(C)CC2=O)ccc1OC(C)=O	0.0%	4.5%	10.8%	14.3%	0.6%[14.2 µM]	x
O=C(c1ccc(F)cc1)N1CCc2c([nH]c3ccccc23)C1c1ccc(Cl)cc1 (configuration not stated)	-21.0%	x	u	x	x	8.7%
CN(C)CCNc1ncnc2c1ncn2[C@H]1CN(CCc2ccccc2)C[C@@H](CO)O1	-14.3%	-0.1%	x	x	x	x
CC(=O)Nc1cccc(NC(=O)c2ccc(S(=O)(=O)NCc3ccco3)cc2)c1	-22.7%	9.6%	x	x	x	x
O=C(Nc1ccc(Cl)c(Cl)c1)Nc1nnc(-c2ccncc2)s1	-1.5%	4.6%	2.9%	8.91µM*	-1.0%	-10.6%
C=CCNC(=S)Nc1ccc(OC(F)F)c(Cl)c1	29.2%	7.3%	u	11.2µM*	-27.9%[46.1 µM]	-25.7%
O=C(CN1CCN(c2ccc(Cl)cc2)CC1)NCc1ccccc1	-20.5%	10.3%	6.31µM*	u	u	0.0%
O=[N+]([O-])c1cnccc1Nc1ccc(Cl)cc1	-28.8%	-4.2%	1.9%	3.3%	-13.9%	-0.9%
COc1cc(OC)cc(-c2c(C#Cc3ccsc3)c3cc(-c4ccc(OC)nc4)ccc3n2C)c1	5.7%	-12.0%	x	u	x	28.2µM*
COc1ccc(C(=O)/C=C/Nc2cc(C)ccn2)cc1	-46.1%	-12.8%	u	-1.7%	1.26µM*	21.5%
Cc1ccc(/C(O)=C2\C(=O)C(=O)N(Cc3ccco3)[C@@H]2c2cccs2)cc1	x	x	x	x	1.7%	x
CCOC(=O)[C@]12Cc3cc4ccccc4cc3[C@H]1N(Cc1ccccc1)C(=O)c1cc(OC)ccc12	7.94µM*	-4.8%	x	x	x	x
SMILES	FMDV antiviral	RE007 growth inh	Lassa entry inh	HCV inh	Marburg entry inh	Sm TGR inh
CC(C)CN1C(=O)CC(Sc2ccccc2C(=O)O)C1=O (configuration not stated)	-20.7%	0.0%	23.9%	16.4%	u	u
Cc1cccc(OCCn2nc(C(=O)O)c3ccccc3c2=O)c1	-27.8%	2.1%	7.1%	-15.3%	15.4%[46.1 µM]	0.5%
Cc1cc(C(=O)CCl)c(C)n1-c1cccc([N+](=O)[O-])c1	11.2µM*	-16.1%	u	u	10µM*	u
O=C(CCS(=O)(=O)c1ccc(F)cc1)Nc1nc(-c2ccccn2)cs1	u	-3.2%	x	-1.0%	x	-19.3%
COc1ccccc1NC(=O)C1CCN(S(=O)(=O)c2ccc3c(c2)CC(C)N3C(C)=O)CC1 (configuration not stated)	-14.1%	-7.3%	12.4%[46.1 µM]	-1.6%	-1.8%[46.1 µM]	6.9%
Cc1cc(C)c(OCC(=O)Nc2nc(-c3ccccn3)cs2)c(C)c1	-2.0%	-22.7%	u	3.98µM*	u	-1.3%
O=C(CN1CCCC1)N/N=C/c1c(O)ccc2ccccc12	-17.0%	3.6%	x	7.94µM*	x	-4.6%
O/N=C/c1cn(-c2ccccc2)nc1-c1cccnc1	-13.9%	-12.2%	4.1%	u	0.794µM*	9.9%
O=C(NCc1ccccn1)c1ccc(Cl)c(S(=O)(=O)N2CCCCCC2)c1	0.0%	-6.5%	-11.5%	11.2µM*	u	-15.2%
Cc1ccc(C)c(NC2=C(c3ccc(C(F)(F)F)cc3)C(=O)c3ccccc32)c1	u	x	12.2%[46.1 µM]	x	-21.5%[46.1 µM]	-7.4%
O=C(CCCn1c(=O)c2ccccc2n(CC(=O)Nc2ccc(F)cc2F)c1=O)NCc1ccccc1Cl	6.4%	x	2.0%[46.1 µM]	x	27.5%[46.1 µM]	-1.3%
COc1cc2oc(=O)c3c4c(cc5ccc(c1CCN(C)C)c2c53)OCO4	-6.0%	x	x	x	x	x
CCOC(=O)[C@@]1([C@@H](NC(=O)OC)c2cccc(F)c2)CCCC1=O	x	x	x	x	-13.4%[14.2 µM]	x
CN(C(=O)C=Cc1ccco1)c1ccccc1	3.1%	-23.8%	9.9%[46.1 µM]	2.0%	24.2%	x
Nc1nc2ccccc2cc1C(=O)NCc1cccs1	u	-16.7%	x	x	x	x
CCCCNC(=O)c1[nH]c2ccccc2c1Sc1ccc(C)cc1	16.3%	x	-23.7%[46.1 µM]	x	u	1.6%
COc1ccccc1Cn1nc(C(=O)O)c2ccccc2c1=O	16.1%	7.0%	x	-14.6%	u	-11.6%

Bioassay records: PubChem BioAssay, National Center for Advancing Translational Sciences (NCATS)
